In the library only some 6.8% were active in any assay of this set; here they are far more common.
C diff HTS – blocks growth of Clostridium difficile; Clostridium difficile clinical isolate growth, OD600, 24 h; stronger effect = lower value; growth activity, negative = inhibition, % at 16 µg/mL (by protocol); actives 0.25% (n = 86,000);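 active = mean growth activity at or below -80% and every replicate also at or below -80%; inconclusive = mean at or below -80% but some replicate above -80%; inactive = mean growth activity above -80%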
T cruzi growth-1 – inhibitors of T. cruzi proliferation; T. cruzi beta-gal in NIH3T3, GalScreen luminescence, 90 h; inhibition, % at 8.34 µM; actives 5.9% (n = 77,000);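 active = mean inhibition above about 93%, with at least 55% of replicates each passing it, limit read from the data, passing the limit was not always enough; inconclusive = only one of those two conditions holds; inactive = neither condition holds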
Pf Dd2 growth – inhibitors of Plasmodium falciparum Dd2 growth | P. falciparum Dd2 growth, SYBR Green, 72 h; stronger effect = lower value | activity change, % at 10 µM | AID 1159554 | actives 2.3% (n = 94,000); in the data active = activity change below about -80%; inconclusive = no clear call, values can overlap the other calls
T cruzi growth-2 – Trypanosoma cruzi proliferation inhibition. T. cruzi beta-gal in NIH3T3, GalScreen luminescence, 90 h. actives 72% (n = 5,600). shares compounds with T cruzi growth-1. inhibition, % at 8.35 µM;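 active = mean replicate inhibition above about 95% and at least 55% of replicates individually reaching it, limit read from the data; inconclusive = only one of the two criteria is met; inactive = neither criterion is met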
T cruzi growth-3 – inhibitors of T. cruzi proliferation; shares compounds with T cruzi growth-1; AID 651740; actives 21% (n = 5,600); T. cruzi beta-gal in NIH3T3, GalScreen luminescence, 90 h; inhibition, % at 2.09 µM;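 active = mean inhibition above about 95%, with at least 55% of replicates also reaching it, limit read from the data; inconclusive = meets just one of the two conditions; inactive = meets neither condition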
3T3 cytotox – NIH/3T3 (mouse) viability loss; actives 14% (n = 5,600); cytotoxicity (signal decrease), % at 8.35 µM; AID 651742; NIH/3T3 viability, CellTiter-Glo ATP luminescence, 90 h; shares compounds with T cruzi growth-1;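 active = mean signal decrease across replicates above about 35% based on untreated-well scatter, with enough replicates individually passing, limit read from the data; inconclusive = no rule stated though some were filed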
NIH3T3 tox 2 – kills mouse NIH/3T3 fibroblasts; shares compounds with T cruzi growth-1; NIH/3T3 viability, CellTiter-Glo ATP luminescence, 90 h; inhibition, % at 24.9 µM; actives 56% (n = 5,600); AID 651744;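 active = mean loss of cell viability signal at or above a set limit, and enough replicates individually reaching it; inconclusive = meets only the mean limit or only the replicate share; inactive = meets neither condition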
A number is an active result; n = inactive; u = inconclusive; x = no result shown.

SMILES	C diff HTS	T cruzi growth-1	Pf Dd2 growth	T cruzi growth-2	T cruzi growth-3	3T3 cytotox	NIH3T3 tox 2
O=C(C1CCCC1)N1CC[C@@H]2[C@H](CO)Nc3ccc(-c4cccc(F)c4)cc3[C@@H]21	n	x	n	x	x	x	x
Cc1ccc(-c2ccc3c(c2)O[C@@H](CN(C)Cc2ccncc2)[C@H](C)CN([C@@H](C)CO)S3(=O)=O)cc1	n	123	-89	98	n	65	100
C[C@@H]1CCCCO[C@H](CN(C)C(=O)CCC(F)(F)F)[C@@H](C)CN([C@@H](C)CO)C(=O)c2cc(N(C)C)ccc2O1	n	n	n	x	x	x	x
COc1cccc(-c2ccc3c(c2)O[C@@H](CN(C)Cc2cccnc2)[C@@H](C)CN([C@@H](C)CO)S3(=O)=O)c1	n	95	n	u	n	n	53
C[C@H](NC(=O)C[C@H]1C[C@@H]2c3cc(NC(=O)Nc4ccc(C(F)(F)F)cc4)ccc3O[C@@H]2[C@H](CO)O1)c1ccccc1	n	u	n	101.9	n	47.7	70.7
OC[C@H]1Nc2ccc(-c3ccccc3)cc2[C@H]2[C@@H]1CCN2Cc1ccc(F)cc1	n	104	n	99	113	n	105
O=S(=O)(c1ccccc1)N1CCCCN2[C@H](C1)[C@H](c1ccc(-c3ccccc3F)cc1)[C@@H]2CO	n	n	n	x	x	x	x
CO[C@@H]1CN(C)C(=O)c2cc(NC(=O)C3CC3)ccc2OC[C@@H](C)N(Cc2ccccc2)C[C@@H]1C	n	n	n	x	x	x	x
CCCC#Cc1ccc2c(c1)O[C@@H](CN(C)C)[C@H](C)CN([C@@H](C)CO)S2(=O)=O	n	n	n	x	x	x	x
C[C@H]1CN([C@@H](C)CO)C(=O)CCCn2cc(nn2)CO[C@@H]1CN(C)Cc1ccc(C(F)(F)F)cc1	x	n	n	x	x	x	x
C[C@H](CO)N1C[C@H](C)[C@H](CN(C)C(=O)C2CCCCC2)OCCCC[C@H](C)Oc2ccc(NC(=O)Nc3ccccc3)cc2C1=O	n	n	n	x	x	x	x
CCCN(C)C[C@H]1OCCCC[C@@H](C)Oc2ccc(NC(=O)C3CCCCC3)cc2C(=O)N([C@@H](C)CO)C[C@H]1C	n	102	-81	104	n	n	n
O=C(Nc1ccccc1)N[C@H]1CC[C@@H](CCNS(=O)(=O)c2cccc(F)c2)O[C@H]1CO	n	n	n	x	x	x	x
O=S(=O)(N[C@@H]1CC[C@@H](CCn2cc(-c3ccccn3)nn2)O[C@@H]1CO)c1cccc(F)c1	n	n	n	x	x	x	x
C[C@H]1CN([C@@H](C)CO)C(=O)c2cccc(N(C)C)c2O[C@@H]1CN(C)C(=O)Nc1cccc2ccccc12	n	n	n	x	x	x	x
Cc1ccccc1S(=O)(=O)N1CC[C@@H]2[C@H]1c1cc(-c3ccccc3)ccc1N[C@@H]2CO	n	n	n	x	x	x	x
C[C@H](CO)N1C[C@H](C)[C@H](CN(C)C(=O)NC2CCCCC2)Oc2cc(C#Cc3cccc(F)c3)ccc2S1(=O)=O	n	x	n	x	x	x	x
CC(C)NC(=O)N1CCCCN2[C@H](C1)[C@@H](c1ccc(C#CC3CC3)cc1)[C@@H]2CO	n	n	n	x	x	x	x
C[C@@H]1CN([C@@H](C)CO)S(=O)(=O)c2ccc(C3=CCCCC3)cc2O[C@H]1CN(C)Cc1ccccc1	x	121.2	n	n	110.4	82.8	103.6
C[C@H](CO)N1C[C@H](C)[C@H](CN(C)S(C)(=O)=O)Oc2cc(-c3ccccc3)ccc2S1(=O)=O	n	n	n	x	x	x	x
Cc1ccccc1-c1ccc([C@@H]2[C@@H](CO)N3CCCCN(S(=O)(=O)c4ccc(F)cc4)C[C@H]23)cc1	n	n	n	x	x	x	x
CC(=O)N(C)C[C@@H]1Oc2cc(C#Cc3cccc(F)c3)ccc2S(=O)(=O)N([C@@H](C)CO)C[C@@H]1C	n	n	n	x	x	x	x
CCC(=O)N1CC[C@H]2[C@@H]1c1cc(-c3ccccc3)ccc1N(C)[C@H]2CO	n	n	n	x	x	x	x
CCS(=O)(=O)NCC[C@H]1CC[C@H](NC(=O)Cc2ccccn2)[C@H](CO)O1	x	n	n	x	x	x	x
CCCN(C)C[C@H]1Oc2cc(C#Cc3ccc(F)cc3)ccc2S(=O)(=O)N([C@H](C)CO)C[C@@H]1C	n	n	n	x	x	x	x
SMILES	C diff HTS	T cruzi growth-1	Pf Dd2 growth	T cruzi growth-2	T cruzi growth-3	3T3 cytotox	NIH3T3 tox 2
C[C@@H]1CCCCO[C@@H](CN(C)Cc2ccc(C(F)(F)F)cc2)[C@H](C)CN([C@@H](C)CO)C(=O)c2cc(NC(=O)Nc3ccc(F)cc3)ccc2O1	x	n	n	x	x	x	x
COc1ccc(S(=O)(=O)Nc2cccc3c2O[C@@H](CN(C)Cc2ccc(C(=O)O)cc2)[C@@H](C)CN([C@@H](C)CO)C3=O)cc1	x	n	n	x	x	x	x
COc1ccc(-c2ccc([C@@H]3[C@@H](CO)N4CCCCN(C(=O)c5ccc(F)cc5)C[C@@H]34)cc2)cc1	n	n	n	x	x	x	x
COc1cccc(-c2ccc3c(c2)O[C@@H](CN(C)Cc2cccnc2)[C@H](C)CN([C@@H](C)CO)S3(=O)=O)c1	n	112	n	n	104	48	88
CCCC#Cc1ccc2c(c1)O[C@@H](CN(C)C(=O)c1ccccc1)[C@H](C)CN([C@@H](C)CO)S2(=O)=O	n	96	n	102	n	n	62
C[C@@H]1CN([C@H](C)CO)C(=O)c2cccc(NC(=O)c3ccncc3)c2O[C@@H]1CN(C)Cc1ccc(C(=O)Nc2ccccc2N)cc1	n	89.8	n	102.8	n	n	33.1
Cc1ccc(S(=O)(=O)N(C)C[C@H]2Oc3ncc(C#CCC(C)C)cc3C(=O)N([C@H](C)CO)C[C@@H]2C)cc1	n	110	n	u	n	n	33
COc1ccc(S(=O)(=O)Nc2ccc3c(c2)C(=O)N([C@H](C)CO)C[C@@H](C)[C@@H](CN(C)S(=O)(=O)c2cccs2)OCCCC[C@H](C)O3)cc1	n	100	n	n	n	n	n
C[C@@H]1CN([C@H](C)CO)C(=O)c2cc(NS(=O)(=O)c3ccc(Cl)cc3)ccc2O[C@@H]1CN(C)Cc1ccc(-c2ccccc2)cc1	n	u	n	98.3	n	92.1	104.6
C[C@H](CO)N1C[C@H](C)[C@H](CN(C)Cc2cccc(C(F)(F)F)c2)Oc2ncc(C#Cc3ccc(F)cc3)cc2C1=O	n	x	n	x	x	x	x

Screening results (PubChem)
